Rows were chosen to be rich in hits. Some 2.6% of all compounds tested hit in one or more screens of this group.
Cruzain noTriton: inhibitors of Trypanosoma cruzi cruzain without detergent | purified cruzain, Z-FR-AMC fluorescence, no detergent | AID 1476 | Potency, µM, for inactives: max response, negative = inhibition, hits mostly inhibitors | P25779 | 200,000 compounds, 2.3% hits;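 further: plate controls were enzyme without inhibitor for no effect and buffer without enzyme for full effect; nearly all actives have a fitted effect of over 40% in size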
Target sequence (P25779 123-467 limits assumed): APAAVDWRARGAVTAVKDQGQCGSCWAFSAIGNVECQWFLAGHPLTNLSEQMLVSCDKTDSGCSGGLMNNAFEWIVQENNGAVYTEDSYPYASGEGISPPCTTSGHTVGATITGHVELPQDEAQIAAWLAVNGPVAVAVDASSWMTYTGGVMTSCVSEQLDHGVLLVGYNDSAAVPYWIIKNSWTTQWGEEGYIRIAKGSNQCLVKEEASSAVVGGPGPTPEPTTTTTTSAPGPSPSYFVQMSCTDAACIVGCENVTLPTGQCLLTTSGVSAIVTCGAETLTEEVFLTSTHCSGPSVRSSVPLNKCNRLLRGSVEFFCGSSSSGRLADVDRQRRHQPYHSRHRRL
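Purified cruzain at 1.5 nM, pre-incubated 15 min with compound at room temperature in 100 mM sodium acetate pH 5.5, 5 mM DTT, 0.00005% Triton X-100. Reaction started with 2 uM Z-FR-AMC; AMC fluorescence increase over 60 s gives rate.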
Cruzain Triton: blocks cruzain activity in presence of Triton detergent | AID 1478 | P25779 | 200,000 compounds, 0.43% hits | Potency, µM, without a hit: max response, negative = inhibition, hits mostly inhibitors | purified cruzain, Z-FR-AMC fluorescence, 0.01% Triton;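 further: plate controls were neutral wells for no effect and buffer without enzyme for full effect; nearly all actives have a fitted effect of over 40% in size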
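Cruzain (1.5 nM) preincubated 15 min at RT with compound in 100 mM sodium acetate pH 5.5, 5 mM DTT, 0.01% Triton X-100. Reaction started with 2 uM Z-FR-AMC; AMC fluorescence (ex 360/em 450 nm) change over 60 s gave rate.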
The depositor's hits bear a star; ? = inconclusive. The call rests on the fitted dose curve; in most records, active means well fitted curve in the direction sought with a large enough effect; inconclusive means small, poorly fitted or top-dose-only effect, or another doubt; inactive means no such curve, though single readings can be large; an effect the other way counts as inactive or inconclusive. Potency means the concentration at half of the fitted maximal effect.

SMILES	Cruzain noTriton	Cruzain Triton
CC(/C=C/c1ccc(N(C)C)cc1)=N\N=C(/N)SC1CC(=O)N(c2ccc(C(=O)O)cc2)C1=O (stereo not drawn)	10µM*	?
Cc1cc(OCC(=O)NCCc2nc3ccccc3[nH]2)cc(C)c1Cl	4%	8.9µM*
CN1CCN(c2ncc3nc(-c4cn(C)c5ccccc45)c(=O)n(Cc4cccs4)c3n2)CC1	0%	-2%
O=C(Nc1ccccc1N1CCN(c2ccc(F)cc2)CC1)C12CC3CC(CC(C3)C1)C2	25µM*	-3%
CN1CCN(c2ncc3nc(-c4cccc(C#N)c4)c(=O)n(Cc4ccc(F)cc4)c3n2)CC1	?	-20%
COc1ccccc1NC(=O)c1ccc2nc(-c3ccccc3)c(-c3ccccc3)nc2c1	32µM*	5%
COc1cc(/C=C(\C#N)c2nc3ccccc3[nH]2)ccc1OC(=O)c1ccco1	-9%	-4%
Cc1cc(C)c(NC(=O)CCCn2c(C)c3cnn(-c4ccccc4)c(=O)c3c2C)c(C)c1	?	-3%
O=c1c2ccccc2c(C=Nc2ccc(S(=O)(=O)N3CCCCC3)cc2)c(O)n1-c1ccc(Cl)cn1	7.9µM*	4%
Cc1nn(Cc2c(F)c(F)c(F)c(F)c2F)c(C)c1NC(=O)c1cccc(COc2ccc(Cl)cc2)c1	-13%	3%
O=[N+]([O-])c1ccc(N/N=C/c2c[nH]c3ccccc23)cc1	25µM*	-4%
CCN(CC)C(=O)C1=C(C)Nc2nc3ccccc3n2C1c1ccc(Br)cc1 (stereo not drawn)	12%	-4%
COc1ccccc1/C=C/c1nc(C#N)c(N2CCCCC2)o1	-1%	-25%
C=CCOc1ccc2cccc(/C=N/NC(=O)c3cc4cc([N+](=O)[O-])ccc4s3)c2c1	6.3µM*	0%
O=C(c1ccc2c(c1)N(Cc1ccccc1F)C(=O)c1ccccc1S2=O)N1CCCCC1 (stereo not drawn)	0%	2%
CN(C)S(=O)(=O)N(CC(=O)NCCSCc1ccccc1Cl)c1ccccc1	?	-7%
COc1cccc(Cn2cnc3c(NS(=O)(=O)c4ccc(Cl)cc4Cl)c(C)c(C)cc32)c1	32µM*	2%
Cc1cccc(NC(=O)C2CCN(S(=O)(=O)c3ccc4[nH]c5c(c4c3)CCCCC5)CC2)c1	13µM*	1%
COc1ccc(CCC(=O)NCc2nc3cccnc3n2Cc2ccc(C)cc2)cc1	21%	-5%
Cc1cc(C)c2sc(N(Cc3cccnc3)C(=O)CCS(=O)(=O)c3ccccc3)nc2c1	?	-2%
COc1ccc(/C=N/NC(=O)c2nn(-c3ccccc3)c(=O)c3c(N)scc23)cc1	20µM*	-10%
O=C1C2C3C=CC(C3=C(c3ccccc3)c3ccccc3)C2C(=O)N1Cc1ccccc1 (stereo not drawn)	20µM*	3%
Cc1c(Cl)cccc1NC(=O)CSc1nc2ncccc2o1	-2%	0%
CCc1ccc(NC(=O)C2CCN(S(=O)(=O)c3cccc(-c4noc(C)n4)c3)CC2)cc1	6%	2%
N#C/C(=C/c1cn(Cc2ccc(F)cc2)c2ccccc12)C(=O)Nc1cccc(Cl)c1	7.9µM*	-3%
SMILES	Cruzain noTriton	Cruzain Triton
CSc1cccc(NC(=O)C2CCN(S(=O)(=O)c3ccc4[nH]c5c(c4c3)CCCCC5)CC2)c1	13µM*	3%
O=C(C1COc2ccccc2O1)N1CCN(c2nc3ccc(F)cc3s2)CC1 (stereo not drawn)	-23%	-16%
Cc1cc(N2C(=O)C(O)=C(C(=O)c3ccc(C)o3)C2c2cccs2)no1 (stereo not drawn)	-8%	3%
CSc1ccc(CCNC(=O)CCCn2c(=O)c3cccn3c3ccccc32)cc1	?	-3%
COc1ccc(C2CC(=O)c3cc(-c4nc(-c5cccc([N+](=O)[O-])c5)cs4)c(=O)n(-c4ccc(F)cc4)c3C2)cc1 (stereo not drawn)	1µM*	-3%
O=C(CSc1nc2ccsc2c(=O)n1Cc1ccccc1F)NCc1ccccc1Cl	9%	1%
O=C1OCCN1C(=O)[C@H]1[C@H](c2ccc([N+](=O)[O-])cc2)C(c2ccc(F)cc2)=NN1c1ccccc1	?	4%
O=C(c1ccc2c(c1)N(Cc1ccccc1F)C(=O)c1ccccc1S2(=O)=O)N1CCN(c2ccccn2)CC1	8%	3%
COc1cccc(CNC(=O)CSc2ncc3c(n2)-c2cc(Cl)ccc2N(C)S3(=O)=O)c1	0%	1%
Cc1nn(-c2ccccc2)c2c1N(CCCC(=O)NCc1ccc(N(C)C)cc1)C(=O)CS2	17%	-4%
Cc1ccc(CCNC(=O)c2ccc3c(c2)N(Cc2cccc(Cl)c2)C(=O)c2ccccc2S3(=O)=O)cc1	?	-1%
CC1Cc2ccccc2N1Cc1nc2cc(Cl)ccc2c(=O)[nH]1 (stereo not drawn)	25µM*	4%
COc1cccc(-c2nc(NCCN3CCOCC3)c3ccccc3n2)c1	-1%	1%
CCC(=O)C1=C(c2cccc(OC)c2)N(C(=O)CC)n2c(nnc2C2CCCCC2)S1	-6%	-3%
Cc1cccn2c(=O)cc(CSc3nnc(NC(=O)COc4ccc(F)cc4)s3)nc12	-11%	-2%
Cc1cccc(-n2c(=O)c3ccccc3n(Cc3ccc(F)cc3)c2=O)c1	-6%	-6%
COc1ccc(NC(=O)c2sc3cc(C(F)(F)F)cnc3c2-c2cccs2)cc1	-4%	3%
CCn1c2ccccc2c2cc(NC(=O)CSc3nnc(-c4cccc(Cl)c4)o3)ccc21	10µM*	6%
Cc1cccc(C(=O)Nc2sc3c(c2C#N)CCCCC3)c1	?	3%
Cc1cc(OCc2ccc(C(=O)n3cccn3)o2)ccc1Cl	?	7.9µM*
COC(=O)c1cccc(C23CC4(C2)[C@H](CN(Cc2ccc(-c5ccccc5)cc2)[C@@H]4c2ccccc2)C3c2ccc(C(F)(F)F)cc2)c1 (stereo partly drawn)	25µM*	-2%
Cc1ccccc1NC(=O)COC(=O)CNC(=O)c1sc2ccccc2c1Cl	3.2µM*	7.9µM*
O=C1CC(c2ccccc2)Sc2ccccc2N1Cc1ccc(F)cc1 (stereo not drawn)	-1%	-7%
COc1ccc(-c2noc(CCCC(=O)Nc3cccc(Cl)c3C)n2)cc1	-6%	-2%
FC(F)(F)c1ccc(C2[C@H]3CN(Cc4ccc(-c5ccccc5)cc4)[C@H](c4ccccc4)C34CC2(c2cccnc2)C4)cc1 (stereo partly drawn)	-6%	7%
SMILES	Cruzain noTriton	Cruzain Triton
Cc1ccccc1CN1C(=O)c2ccccc2S(=O)(=O)c2ccc(C(=O)OCC3CCCO3)cc21 (stereo not drawn)	-9%	-3%
CCCn1c(CN2CCN(c3ccc(OC)cc3)CC2)nc2c1c(=O)[nH]c(=O)n2C	6%	0%
Cc1ccc(-c2nnn(CC(=O)N3c4ccccc4CCc4ccccc43)n2)cc1	?	-4%
CCOC(=O)COc1ccc(/C=C(\C#N)c2nc3ccc(C)cc3[nH]2)cc1OC	?	-3%
Cc1ccccc1CNC(=O)CCS(=O)(=O)c1cc2c3c(c1)CCN3C(=O)CC2	-2%	-6%
O=C(NCc1ccc(Cl)cc1)C(=O)NCC(c1ccc2c(c1)OCO2)N1CCOCC1 (stereo not drawn)	-9%	-2%
C=Cc1ccc(Cn2c(SCC(=O)N3CCN(c4ccc(F)cc4)CC3)nc3ccccc32)cc1	-2%	-2%
C[C@@]1(C(NC(=O)c2ccccc2)c2ccc(-c3ccccc3)cc2)C[C@H]1C1CCCCC1 (stereo partly drawn)	10µM*	-3%
Cc1ccccc1Nc1nnc(SCc2cc([N+](=O)[O-])cc3c2OCOC3)s1	13µM*	1%
COC(=O)c1cccc(C23CC4(C2)[C@H](CN(Cc2ccc(C(F)(F)F)cc2)[C@@H]4c2ccccc2)C3c2ccccc2)c1 (stereo partly drawn)	-29%	0%
CCOc1ccc(C(=O)Nc2cccc(-c3nc4cc(Cl)cc(Cl)c4o3)c2)cc1	-2%	0%

Screens as filed in PubChem.
